# Experimental data from the supplement of paper PMC6555819.
# What was measured:
# Assay in all cases: PBM binding z-score (relative to random genomic background probes); higher = stronger binding; sequences stand for … in GC…GCGATTGACAGCGTAGAATGAAGG
# [1] = system: RARb homodimer (NR concentration 270 nM)
# Outline: (§1)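 Probes were double-stranded and carried 34-nt variable regions with direct-repeat seeds, single-nucleotide variants, half-site ablations and random human genomic background sequences, printed on custom Agilent 4×180K protein-binding microarrays. Arrays were incubated 1 h with ligand-free nuclear receptor dimers in PBS pH 7.4, 2% milk, 0.02% Triton X-100, 1 mM DTT, 0.2 mg/mL BSA and 0.4 mg/ml salmon testes DNA. Antibodies against each partner (one per run) detected binding, and scanned fluorescence was regression-normalized. Binding z-scores use the random background probes as reference.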
# [2] = system: RARg:RXRa (NR concentration 270 nM, RXRa partner concentration 90 nM)
# Outline: as §1
# [3] = system: RARg homodimer (NR concentration 270 nM)
# Outline: as §1
# [4] = system: RXRa DBDmut IVT, anti-RXR (DBD mutation: RXRa K156A/R161A, NR concentration 90 nM)
# Outline: as §1
# [5] = system: RXRa homodimer (NR concentration 180 nM)
# Outline: as §1
# [6] = system: THRa:RXRa (NR concentration 90 nM, RXRa partner concentration 90 nM)
# Outline: as §1
# [7] = system: THRa homodimer (NR concentration 90 nM)
# Outline: as §1
# [8] = system: VDR homodimer (NR concentration 270 nM)
# Outline: as §1
Sequence,PBM binding z-score [1],PBM binding z-score [2],PBM binding z-score [3],PBM binding z-score [4],PBM binding z-score [5],PBM binding z-score [6],PBM binding z-score [7],PBM binding z-score [8]
ACAGACACGTGATGAAGGTAACTCAGGCTATCAT,-0.0735,0.142,0.316,0.207,0.38,0.724,0.228,-0.42
GCGACTGGGGCAAAGCAGGTTACAATAAGGTTGG,1.15,0.682,0.779,-0.0572,0.668,3.11,0.0569,-0.351
TCTCGGAGGACACGCAGGTCAGAGCTTTCCAGAG,2.81,2.47,3.04,0.783,1.05,2.63,1.06,1.2
TCTATTAGTTGATTAGGGCAATCGAAACAGCGGA,0.402,0.658,0.528,0.966,0.804,0.453,0.15,0.435
CGTCAAAGTTCAACTAAGGTAAAGTAAAGCACGC,3.97,6.03,6.89,3.88,5.08,5.01,1.49,3.59
ATGGAAAGGTCGACGAGGTGAGTATACACCGTTT,3.01,4.09,4.05,0.942,4.19,3.7,0.967,0.927
GCATATAGGGAATACAAGGTGAAAGTCCGATTGT,0.509,0.203,0.249,0.292,0.268,3.15,0.78,-0.263
TCTTGTAGATCAATAGAGGTTACGAAAGTGCGCT,1.7,1.05,0.657,0.65,1.54,2.75,0.12,0.507
TCGAGTAGGTTAGGGCCATTCAGAATGGCGTCGA,0.309,-0.0137,0.11,-0.0874,0.299,0.672,-0.173,-0.211
CATACAGGGTCAGCTAGGCCAGAGGAGGGACGGC,3.12,4.3,4.65,1.64,4.14,2.75,0.692,1.36
TGAATGAGGTTAAAGATGAGGGAACGTGGCGTCG,0.748,2.16,1.21,1.33,2.86,2.4,0.742,0.849
ACTAGCAGGCCTAGGGTCACTCAAGATTAGTCCG,2.83,2.61,2.35,0.221,3.15,3.27,2.26,1.07
GATACAGGTTCAGCTAGAGGCCAGAGTATGGAAA,1.13,4.48,1.11,3.05,1.33,1.16,-0.412,2.29
GCTTACGGGTCAAAGGTTCTAGCATGAATAGAAT,2.69,5.33,4.79,2.09,7.13,2.7,-0.332,1.55
ATCTCTAGGTCAAGTTCAGTGAAAGATCGATAGA,3.89,4.93,5.92,2.98,3.73,3.44,2.16,3.44
TCTTGTAGATCAAAGGTTAAGAAAGCCGAAGCCT,1.36,1.68,0.776,0.652,3.27,1.27,-0.357,-0.0957
CCTAGCAGGCCAGGGCCACTCAAGCATTTCGCTT,-0.124,-0.441,-0.124,-0.762,-0.718,-0.482,-0.794,-0.946
TCTAGCAGGCCAGAGGGTCACTCATGAGGTACGG,2.62,2.59,2.22,-0.0474,2.55,1.59,-0.102,0.736
CCTTACGGCTCACTCCAGGTTATAGCATCGGAGT,0.313,-0.122,0.148,0.487,-0.0506,1.15,0.628,0.0912

Sequence,PBM binding z-score [1],PBM binding z-score [2],PBM binding z-score [3],PBM binding z-score [4],PBM binding z-score [5],PBM binding z-score [6],PBM binding z-score [7],PBM binding z-score [8]
ATCTCTAGCTAAAGTTCAGTGAAAGATCGATAGA,2.45,1.76,2.45,0.982,1.11,0.511,-0.124,1.9
GCGACTGGGGCATCGGCAGGTTACCATAACTTAA,1.07,1.17,0.592,-0.207,0.141,1.11,0.42,-0.113
ACTATTAGTTGTCTTAGGGCAACCGATACGACGC,0.406,0.149,0.589,0.518,0.061,1.03,0.603,0.0368
CGAACGAGCGCATGAGTTGATAGCAAATGCCGAT,-0.651,-0.0221,-0.247,0.162,-0.236,-0.516,-0.891,-0.0717
TAGCCTAGGTCACGCGGGCCAGTATAGTGTCGGC,3.49,5.13,5.55,0.633,4.2,3.74,1.61,0.563
AGAATGAGGTTACCAAAGATCCGGGAAACGCTTG,0.848,1.96,1.65,1.05,2.5,2.61,0.714,0.252
CAAACTAGGTCTCAGAGGTCAAAGTCCGTGCGTA,4.68,5.13,4.6,1.65,6.01,3.63,1.7,4.57
TCTAGATGGTCAAAGGTCACACACTCGAAATGCG,4.98,7.31,5.87,1.9,8.64,3.96,1.9,2.51
AGAACGAGGGCACGCTGAGTTGATAACAGAGTAG,1.27,2.23,2.45,1.47,1.49,1.78,0.282,1.46
TCACATAGGTAAACAGGTGAAAGTCCGTAAGTTA,0.832,0.608,0.415,0.731,1.12,0.714,0.454,0.318
CCTATTCGTTGACCATAAGGGCAACCGAAGCTCG,2.14,1.16,1.04,0.173,0.704,1.85,1.57,0.974
TCATATAGGTAAAGGTGAAAGTTGAACGATATGA,2.08,2.34,1.51,0.648,3.71,1.79,-0.127,0.139
CTCGAAAGGTCGTGCTCAGGTGAGAATACCAAAC,2.73,5.24,4.09,2.05,4.93,4.12,1.14,0.913
CAAGCTAGGTCACAGAGGTCAAAGTCCGTGCGTA,5.82,7.64,8.36,3.42,8.42,4.64,2.65,7.28
CCTCGGAGGACAGAAGGTTAGAGCTGTCCGCTTT,0.668,0.736,0.681,-0.0367,-0.125,0.441,-0.513,-0.565
ATATGTAGGTTAGCTGGGGTCACTCAGACTAGGC,4.11,4.29,3.51,1.52,5.23,5.18,3.2,2.95
ATCGAAAGGTCGAGATGAGTATAGAGAAAGGGAA,1.97,3.79,3.54,0.857,3.81,1.93,-0.434,0.309
ATCTCTAGCTAAAGATAGTTCAGTGAATGCAAAT,0.481,0.461,0.353,-0.2,0.159,0.114,-0.112,0.516
AGAACGAGAGCAATGAGTTGATAGCACGGGTGGC,-0.971,-0.154,-0.0386,-0.0984,0.0785,-0.86,-1.05,0.253

Sequence,PBM binding z-score [1],PBM binding z-score [2],PBM binding z-score [3],PBM binding z-score [4],PBM binding z-score [5],PBM binding z-score [6],PBM binding z-score [7],PBM binding z-score [8]
ATCTCTAGGTAAGACTCAGTTCAGTGATGAACGC,0.637,0.588,0.547,0.656,0.315,0.739,0.755,1.4
GCTCGGAGGACAAGGTCAGAGCGTTGTCCGTAGA,2.97,3.26,3.69,0.33,2.43,2.89,1.25,0.555
AGAATGAGCTTAAGATCAGGGAAACAGAATACAT,-0.611,-0.159,0.233,-0.641,-0.0967,-0.123,-0.875,-0.392
TCTAGTTGGTCACGGAGGCCACACACGACGGGTA,2.01,1.65,2.06,0.633,1.06,0.977,0.377,0.2
TCATATTGGTAATACAGGTGAAAGTCGGCATCTA,0.667,0.388,0.332,1.69,0.917,0.669,0.437,0.279
ATCTCTAGGTAACCAAGTTTAGTGAATGCCGAAC,0.287,0.383,0.348,0.384,0.298,0.78,0.672,0.855
ATATGTAGGTTACATCCGGATCATTCAGGCTATG,0.614,1.02,1.25,0.718,1.24,1.3,0.394,0.331
GCGACTGGGGCATCAGCAGGTAACCATAACTTAA,0.543,0.292,0.296,0.0904,0.119,0.856,0.168,-0.668
TCGAGTAGGTTAGCAATGGGGCATTCAGCTTTCT,0.353,0.194,-0.0673,0.158,0.129,-0.27,-0.716,-0.45
TCTTGTAGATCAACAGGTTAAGAAAGCTGGCCAA,0.358,0.2,-0.172,0.696,0.726,0.203,-0.285,-0.285
CCTATTAGTTGACCATAAGGGCGACCGAAGCTCG,1.12,0.591,0.438,0.516,0.491,0.798,0.626,0.694
TCTAGTTGTTCAAAGGTCACACACTCGAAATGCG,5.28,6.3,6.07,2.05,7.19,4.11,2.21,2.78
TAGCCCAGGTCATGGGCCAGTATACCACGCGAAC,2.61,4.42,4.43,0.576,4.06,3.69,2.3,1.08
GCAGACAGGTGAAACGCAGTTAACTCAGGGTGGC,-0.134,0.384,0.0446,-0.62,0.577,0.459,-0.813,-0.764
TATACAGGGTCAAAGGCCAGACTACGAATGTCGA,3.59,5.73,5.23,3.01,6.99,3.6,0.88,2.33
GGAACGAGGGGATTCGAGTTGATAGCATGGCGAT,-0.999,-0.337,-0.0526,-0.0556,-0.258,0.618,-0.631,0.0927
TCTTGTAGATCAGCAGGTTAAGCAAGCTGGCCAA,-0.0177,-0.192,-0.525,0.455,0.213,-0.00536,-0.897,-0.751
TCAGACAGGCGAAGGTAACTCAGGTACGCAGTCG,-0.405,-0.089,-0.377,0.863,0.579,0.951,-0.297,-0.35
